Activity calls are given as the source filed them. Calls follow the shape of the full dose curve.
What follows are compounds tested against Thyrotropin-releasing hormone receptor (Homo sapiens) (UniProt P34981) (assay: qHTS assay to identify small molecule agonists of the thyrotropin-releasing hormone receptor (TRHR) signaling pathway (AID 1346891;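 also: HEK293 cells expressing TRHR with calcium dye readout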)). Conditions: TRHR-HEK293 calcium fluorescence, agonist mode; series mostly up to 57.6 µM.
Thyrotropin-releasing hormone receptor (Homo sapiens), sequence (P34981 whole entry, looked up): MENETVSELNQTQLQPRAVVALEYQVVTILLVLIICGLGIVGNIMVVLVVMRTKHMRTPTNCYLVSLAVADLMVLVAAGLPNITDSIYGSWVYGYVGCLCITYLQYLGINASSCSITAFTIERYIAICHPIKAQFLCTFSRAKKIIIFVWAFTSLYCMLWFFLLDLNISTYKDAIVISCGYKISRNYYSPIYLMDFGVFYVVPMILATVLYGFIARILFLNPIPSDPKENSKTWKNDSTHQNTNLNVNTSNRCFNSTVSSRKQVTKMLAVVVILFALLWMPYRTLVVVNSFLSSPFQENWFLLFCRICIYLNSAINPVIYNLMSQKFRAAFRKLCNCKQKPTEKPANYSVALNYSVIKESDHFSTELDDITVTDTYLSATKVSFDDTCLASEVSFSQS
Text: National Center for Advancing Translational Sciences [NCATS] NIH Chemical Genomics Center [NCGC] U.S. Environmental Protection Agency [EPA] National Institutes of Environmental Health Sciences [NIEHS] National Toxicology Program [NTP] Assay overview: Thyrotropin-releasing hormone (TRH) receptor (TRHR) is a G-protein-coupled receptor which binds the tripeptide thyrotropin releasing hormone. TRHR is found in the brain and, when bound by TRH, acts (through phospholipase C) to increase intracellular inositol trisphosphate. It plays a crucial role in the anterior pituitary where it controls the synthesis and secretion of thyroid stimulating hormone and prolactin. The TRHR-Hek293 assay is a cell-based assay, and it has the potential to screen G protein-coupled receptors. A compound/drug can either activate (agonist) or suppress (antagonist) GPCRs that can be monitored by levels of intracellular calcium. Using this assay, the Tox21 10K compound library was screened to identify potential TRHR agonists.
Assay Protocol Summary: The TRHR-Hek293 cells were dispensed at 1500cells/4uL/well in 1536-well black-clear bottom plates using a Multidrop dispenser. After the assay plates were incubated at a 37 C/5% CO2 incubator for 18 hours, 4 uL of Dye-Loading Solution was added to each well. The plates were incubated at 37 C for 2 hours. For agonist mode, 23 nL of compounds dissolved in DMSO, positive controls or DMSO only was transferred to the assay plate by a pin tool. The fluorescence intensity in the plates was measured using FDSS 7000EX kinetic plate reader for 3 min at 1 sec intervals. Each test compound was measured at 15 concentrations and in triplicates.
For Cc1cccnc1, the outcome was “inactive”.
In the case of Cc1cc(C)c(C)cc1C, the outcome is reported as “inactive”.
With CN(C)CCC(c1ccccc1)c1ccccn1 (stereo not given) the outcome was “inactive”.
Oc1cccc2ccccc12 was tested, and the outcome was “inactive”.
In the case of CCCCOC(=O)COc1ccc(Cl)cc1Cl, the outcome is reported as “inactive”.
In the case of CCCCCC1=CCCC1=O, the outcome is reported as “inactive”.
With CC(c1cc2ccccc2s1)N(O)C(N)=O (stereo not given) the outcome was “inactive”.
For CCc1ccc(CCOc2ccc(CC3SC(=O)NC3=O)cc2)nc1 (stereo not given), the outcome was “inactive”.
With O=C(Oc1ccccc1)c1ccccc1 the outcome was “inactive”.
For CCc1cccc(C)c1N, the outcome was “inactive”.
CC1=CCC2CC1C2(C)C (stereo not given) was tested, and the outcome was “inactive”.
C/C=C1/CC2C=CC1C2 (stereo not given) was tested, and the outcome was “inactive”.
In the case of COc1cc(Cc2cnc(N)nc2N)cc(OC)c1OC, the outcome is reported as “inactive”.
In the case of CC(=O)CC(=O)Nc1ccccc1C, the outcome is reported as “inactive”.
For O=C(O)c1cc(O)c(O)c(O)c1, the outcome was “inactive”.
CCCSc1ccc2nc(NC(=O)OC)[nH]c2c1 was tested, and the outcome was “inactive”.
C=C(C)C(=O)O[C@H]1C[C@@H]2CC[C@@]1(C)C2(C)C was tested, and the outcome was “inactive”.
For COc1ccc(Nc2ccccc2)c(C)c1, the outcome was “inactive”.
With CC(=O)OCC(=O)[C@@]12N=C(C)O[C@@H]1C[C@H]1[C@@H]3CCC4=CC(=O)C=C[C@]4(C)[C@H]3[C@@H](O)C[C@@]12C the outcome was “inactive”.
CCCCCCCCCCCCc1ccccc1 was tested, and the outcome was “inactive”.
CCCCCCCCCCCCS was tested, and the outcome was “inactive”.
In the case of O=C(O)c1ccc2c(c1)C(=O)OC2=O, the outcome is reported as “inactive”.
For CCCC(C)=O, the outcome was “inactive”.
For C=C(C)C(=O)Nc1ccc(Cl)c(Cl)c1, the outcome was “inactive”.
In the case of Fc1ccc(Br)cc1, the outcome is reported as “inactive”.
In the case of O=c1[nH]c(=O)n([C@H]2CCCO2)cc1F, the outcome is reported as “inactive”.
For O=S1(=O)CC=CC1, the outcome was “inactive”.
In the case of C=CCNC(N)=S, the outcome is reported as “inactive”.
For CC1=C(C)S(=O)(=O)CCS1(=O)=O, the outcome was “inactive”.
OCc1cccnc1 was tested, and the outcome was “inactive”.
For CCCCC(CC)COC(=O)CCCCC(=O)OCC(CC)CCCC (stereo not given), the outcome was “inactive”.
In the case of CCCCCC(N)=O, the outcome is reported as “inactive”.
In the case of Cc1ccc(N(C)C)cc1, the outcome is reported as “inactive”.
With OCCOCCOCCO the outcome was “inactive”.
CCC(O)OC(O)CC (stereo not given) was tested, and the outcome was “inactive”.
With C#CCN(C)Cc1ccccc1 the outcome was “inactive”.
For CCCCCCCCCCCCCCO, the outcome was “inactive”.
With CCCCCC/C(C=O)=C\c1ccccc1 the outcome was “inactive”.
For O=C(O)c1ccc(C(=O)O)cc1, the outcome was “inactive”.
In the case of Nc1ccccc1[N+](=O)[O-], the outcome is reported as “inactive”.

Source: PubChem BioAssay (Tox21)
